Data from PubChem BioAssay (NCI).
Compounds without any hit were thinned out: in the full panel of roughly 79,000, 15% have a hit. A number with no mark means an inactive call. Calls of active or inactive are those of the source. Cut-off read from the data, not from the text of the source: active = growth inhibition above about 70%; inactive = the rest.

Columns and labels:
[1] = NCI Yeast Anticancer Drug Screen. Data for the rad50 strain (AID 155);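 note: 0% = growth of vehicle-only cultures of the same strain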; conditions: S. cerevisiae rad50 strain growth inhibition, stronger effect = higher value
How it was run: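 Relative growth inhibition (compound vs vehicle) was measured in yeast with a defined repair-gene alteration.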

[2] = NCI Yeast Anticancer Drug Screen. Data for the mec2-1 strain (AID 157); conditions: S. cerevisiae mec2-1 strain, stronger effect = higher value
How it was run: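 Readout is yeast growth inhibition, normalised to vehicle-treated controls, in the mec2-1 strain exposed to compound.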

[3] = NCI Yeast Anticancer Drug Screen. Data for the sgs1 mgt1 strain (AID 161);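 note: 0% = growth of cultures given vehicle only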; conditions: S. cerevisiae sgs1 mgt1 strain, stronger effect = higher value
How it was run: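 Percent growth inhibition was derived by comparing compound-exposed mutant yeast with vehicle-exposed cultures. The strain carries alterations in DNA damage repair.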

[4] = NCI Yeast Anticancer Drug Screen. Data for the cln2 rad14 strain (AID 165);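 note: 0% = growth equal to vehicle treated cultures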; conditions: S. cerevisiae cln2 rad14 strain, stronger effect = higher value
How it was run: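 Relative to vehicle controls, growth inhibition of compound-treated cln2 rad14 yeast was recorded.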

[5] = NCI Yeast Anticancer Drug Screen. Data for the bub3 strain (AID 167); conditions: S. cerevisiae bub3 mutant strain, stronger effect = higher value
How it was run: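 Screening used yeast with an engineered genetic alteration affecting cell cycle control. Compound-exposed cultures were compared with vehicle cultures, and reduced growth was taken as inhibition.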

[6] = NCI Yeast Anticancer Drug Screen. Data for the mlh1 rad18 strain (AID 175); conditions: S. cerevisiae mlh1 rad18 strain growth inhibition, stronger effect = higher value
How it was run: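 Test agents were incubated with a yeast strain of defined genotype (DNA damage repair defect). Inhibition of growth was derived by comparison with vehicle-exposed cultures.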

[7] = at 5.0 µM (retest, dose inferred, filed as 0.5)
[8] = at 50.0 µM (retest, dose inferred, filed as 5.0)

Row | Compound | growth inhibition [1, 7] | growth inhibition [1, 8] | growth inhibition ([1]; at 50.0 µM) | growth inhibition [2, 7] | growth inhibition [2, 8] | growth inhibition ([2]; at 50.0 µM) | growth inhibition [3, 7] | growth inhibition [3, 8] | growth inhibition ([3]; at 50.0 µM) | growth inhibition [4, 7] | growth inhibition [4, 8] | growth inhibition ([4]; at 50.0 µM) | growth inhibition [5, 7] | growth inhibition [5, 8] | growth inhibition ([5]; at 50.0 µM) | growth inhibition [6, 7] | growth inhibition [6, 8] | growth inhibition ([6]; at 50.0 µM)
1 | COc1cc(O)c2c(c1)C(=O)c1cc3c(c(O)c1C2=O)C(OC1OC(C)C(O)C(O)C1OC)C(OC)C(C)(O)C3=O (configuration not stated) | 95% (active) | 99% (active) | 92.5% (active) | 35% | 99% (active) | 93.4% (active) | 35% | 99% (active) | 93.7% (active) | 12% | 99% (active) | 89.9% (active) | 15% | 99% (active) | 93.3% (active) | 58% | 99% (active) | 92.8% (active)
2 | c1cc[c]([Ge]([O]c2cccc3cccnc23)([c]2ccccc2)[c]2ccccc2)cc1 | 10% | 10% | 73% (active) | 7% | 7% | 67% | -3% | -3% | 67.5% | 6% | 6% | 45.5% | 7% | 7% | 72.2% (active) | 10% | 10% | 74% (active)
3 | Cc1nc2c(cnn2-c2ccccc2)c(=O)o1 | -143% | -140% | 28.3% | -52% | -52% | 2.25% | -57% | -62% | -3.15% | -52% | -45% | -31.2% | -65% | -73% | -0.85% | -115% | -108% | 50.6%
4 | O=C1CCCC/C1=C/c1ccc(Cl)cc1 | -151% | 35% | 87.3% (active) | -49% | -13% | 81.2% (active) | -64% | 35% | 82% (active) | -57% | -37% | 33% | -64% | 27% | 73.7% (active) | -229% | 36% | 90.8% (active)
5 | FC(F)(F)c1ccc(Cl)c(NC(=S)SC2CCCCC2)c1 | 5% | 95% (active) | 98.5% (active) | 0% | 97% (active) | 99.2% (active) | 7% | 99% (active) | 99.3% (active) | -30% | 88% (active) | 98.5% (active) | 0% | 98% (active) | 98.8% (active) | 7% | 97% (active) | 98.4% (active)
6 | CCCCCCCCCc1cccc(N2C(N)=NC(N)=NC2(C)C)c1 | 99% (active) | 88% (active) | 99.3% (active) | 100% (active) | 28% | 99.6% (active) | 99% (active) | 42% | 99.6% (active) | 99% (active) | 19% | 99% (active) | 98% (active) | 12% | 99.4% (active) | 99% (active) | 29% | 99.4% (active)
7 | CC(C)N(CCO)CC(O)Cn1cnc2c(N)ncnc21 (configuration not stated) (tested in a mixture with another compound) | -17% | 0% | -37.5% | -9% | -8% | 7.75% | -14% | 1% | -15.6% | -18% | -6% | 40.2% | -8% | -6% | -4.65% | -8% | -5% | 43%
8 | CC1(C)S[C@@H]2[C@H](N3C(=O)c4ccccc4C3=O)CN2[C@H]1NC(=O)N[C@@H]1N2C[C@@H](N3C(=O)c4ccccc4C3=O)[C@H]2SC1(C)C | 0% | 18% | 39.6% | -4% | 43% | 63.8% | -2% | 20% | 43% | -6% | 44% | 23.2% | 4% | 93% (active) | 92.8% (active) | -2% | 36% | 70.8% (active)
9 | CCCN(CCC)C(=S)N/N=C/c1cccc(C)n1 | -8% | 100% (active) | 90.3% (active) | -33% | 99% (active) | 93.2% (active) | -40% | 98% (active) | 92.8% (active) | -9% | 100% (active) | 93.1% (active) | -32% | 100% (active) | 92.5% (active) | -8% | 99% (active) | 89.7% (active)
10 | COc1cc(CNC(=O)CCCCCCCCCCSC#N)ccc1O | 6% | 59% | 82.1% (active) | 5% | 43% | 85.2% (active) | 7% | 77% (active) | 83.6% (active) | 1% | 76% (active) | 81% (active) | 0% | 82% (active) | 86.7% (active) | 20% | 73% (active) | 81.2% (active)
11 | Oc1c(C(O)(c2ccccc2)c2ccc3ccccc3c2O)ccc2ccccc12 | 17% | 81% (active) | 84.8% (active) | 3% | 81% (active) | 84.4% (active) | 13% | 76% (active) | 79.4% (active) | 9% | 96% (active) | 82.5% (active) | 21% | 95% (active) | 89.2% (active) | 9% | 85% (active) | 86.9% (active)
12 | O=C(C=P(c1ccccc1)(c1ccccc1)c1ccccc1)c1ccccc1-c1ccccc1C(=O)C=P(c1ccccc1)(c1ccccc1)c1ccccc1 | 98% (active) | 92% (active) | 87.9% (active) | 99% (active) | 92% (active) | 90.8% (active) | 99% (active) | 87% (active) | 90.5% (active) | 97% (active) | 93% (active) | 88.5% (active) | 99% (active) | 93% (active) | 88.2% (active) | 95% (active) | 88% (active) | 90.4% (active)
13 | O=C1OC2(CCN(Cc3ccccc3)CC2)C(=O)N1c1cccc(Cl)c1 | -1% | 35% | 79.5% (active) | -8% | 22% | 18.5% | 28% | 58% | 76.5% (active) | 60% | 52% | 40.8% | 14% | 81% (active) | 52.8% | 3% | 37% | 62.5%
14 | CCCCCCCCCCCC(=O)OCC1OC(OC)C(NC(=O)N(CCCl)N=O)C(O)C1O (configuration not stated) | 39% | 39% | 79.9% (active) | 20% | 20% | 67.5% | 21% | 21% | 90.5% (active) | 17% | 17% | 30.5% | 13% | 13% | 77.4% (active) | 14% | 14% | 76% (active)
15 | O=C1CSC(c2ccc([N+](=O)[O-])cc2)N1c1ccc(-c2ccc(-n3c(-c4ccccc4)nc4ccccc4c3=O)cc2)cc1 (configuration not stated) | -1% | 91% (active) | 85.2% (active) | 13% | 79% (active) | 84.4% (active) | 14% | 93% (active) | 94% (active) | 31% | 75% (active) | 72.5% (active) | -14% | 95% (active) | 95.2% (active) | 19% | 96% (active) | 94.8% (active)
16 | CC[C@]1(O)C[C@H]2[C@@H]3CCc4cc(OC)ccc4[C@H]3CC[C@]2(C)[C@H]1O | -3% | 98% (active) | 46% | -6% | 98% (active) | 48.5% | -4% | 98% (active) | 49.9% | -6% | 87% (active) | 68.9% | 2% | 97% (active) | 49.8% | -4% | 99% (active) | 46.4%
17 | COc1ccc(CSC(=S)Nc2cc(C)c(C)cc2[N+](=O)[O-])cc1 | 9% | 93% (active) | 95.8% (active) | 6% | 95% (active) | 97.8% (active) | 46% | 96% (active) | 97.5% (active) | -11% | 90% (active) | 93% (active) | 4% | 96% (active) | 97% (active) | 60% | 95% (active) | 98% (active)
18 | CC(C)=CCC/C(=C/CC/C(C)=C/CCc1ccoc1)C(=O)O | -5% | 20% | 72.8% (active) | 3% | 26% | 44.1% | -9% | 41% | 59.4% | 17% | 73% (active) | 42.7% | -9% | 64% | 53% | 2% | 35% | 62.3%
19 | O=C(CC(=O)Nc1cccc(Cl)c1)NNCC(=O)Nc1nnc(-c2ccccc2)s1 | 8% | 98% (active) | 8.5% | 6% | 99% (active) | 8.05% | 11% | 99% (active) | 0.65% | 3% | 98% (active) | 51.1% | 7% | 99% (active) | -3.45% | 3% | 98% (active) | 9.9%
